Source: PubChem BioAssay (NCATS)
For part of these data: Measured potencies and affinities stand elsewhere. Active and inactive are the calls of the source. No rule for the calls is given here.

Columns and labels:
[1] = Ebola virus entry assay, green fluorescence channel
[2] = Ebola virus entry assay, blue channel fluorescence
[3] = Ebola virus entry assay, ratio channel
[4] = Ebola virus entry assay, green channel fluorescence
[5] = Ebola virus entry assay, reporter ratio channel; Channel type: primary
[6] = Ebola virus entry assay, blue channel (ratio component)
For efficacy in this document: 0% is about no effect.

C#C[C@]1(OC(C)=O)CC[C@H]2[C@@H]3CCC4=C/C(=N/O)CC[C@@H]4[C@H]3CC[C@@]21CC
active: AC50 [2] 39.8 µM | AC50 [5] 39.8 µM
inactive: efficacy [1] -27.8% | outcome [3] | outcome [4]

O=c1oc2c(O)c(O)cc3c(=O)oc4c(O)c(O)cc1c4c23
inactive: efficacy [1] 33.8% | outcome [4]
active: AC50 [2] 11.2 µM | AC50 [3] 11.2 µM | AC50 [5] 11.2 µM

CC[C@H](NC(C)C)[C@H](O)c1ccc(O)c2[nH]c(=O)ccc12
inactive: efficacy [1] -13.2% | outcome [2] | outcome [3] | outcome [4] | outcome [5]

C[C@]12CC[C@@H]3c4ccc(O)cc4CC[C@H]3[C@@H]1CCC2=O
inactive: efficacy [1] 55% | outcome [4]
active: AC50 [2] 3.55 µM | AC50 [3] 10 µM | AC50 [5] 10 µM

Cc1cccc(Nc2cc(Cl)nc(SCC(=O)O)n2)c1C
inactive: efficacy [1] 19.8% | outcome [2] | outcome [3] | outcome [4] | outcome [5]

CCCC(=O)O[C@]1(C(=O)CCl)[C@@H](C)C[C@H]2[C@@H]3CCC4=CC(=O)C=C[C@]4(C)[C@@]3(F)C(=O)C[C@@]21C
active: AC50 [2] 35.5 µM | AC50 [3] 20 µM | AC50 [5] 20 µM
inactive: efficacy [1] 17% | outcome [4]

COc1ccccc1N1CCN(CCCNc2cc(=O)n(C)c(=O)n2C)CC1
inactive: efficacy [1] 43.6% | outcome [3] | outcome [4]
active: AC50 [2] 28.2 µM | AC50 [5] 39.8 µM

Cc1c(-c2ccccc2)oc2c(C(=O)OCCN3CCCCC3)cccc2c1=O
inactive: efficacy [1] -55.6% | outcome [2] | outcome [3] | outcome [4] | outcome [5]

Cc1ccc(C(=O)Nc2ccc(S(=O)(=O)O)c3cc(S(=O)(=O)O)cc(S(=O)(=O)O)c23)cc1NC(=O)c1cccc(NC(=O)Nc2cccc(C(=O)Nc3cc(C(=O)Nc4ccc(S(=O)(=O)O)c5cc(S(=O)(=O)O)cc(S(=O)(=O)O)c45)ccc3C)c2)c1
inactive: efficacy [1] 21.5% | outcome [4]
active: AC50 [2] 39.8 µM | AC50 [3] 20 µM | AC50 [5] 20 µM

C#CC1(O)CC[C@H]2[C@@H]3CCC4=CCCC[C@@H]4[C@H]3CC[C@@]21C (stereo partly drawn)
inactive: efficacy [1] 7.54% | outcome [4]
active: AC50 [2] 22.4 µM | AC50 [3] 22.4 µM | AC50 [5] 22.4 µM

CC(=O)Oc1ccc2c(c1)CC[C@@H]1[C@@H]2CC[C@]2(C)[C@@H](O)CC[C@@H]12
active: AC50 [2] 35.5 µM | AC50 [3] 22.4 µM | AC50 [5] 22.4 µM
inactive: efficacy [1] 11.1% | outcome [4]

Cn1cnc2c1c(=O)[nH]c(=O)n2C
inactive: efficacy [1] -13.7% | outcome [2] | outcome [3] | outcome [4] | outcome [5]

CC(=O)Oc1ccc(C(c2ccc(OC(C)=O)cc2)c2ccccn2)cc1
inactive: efficacy [1] -19% | outcome [2] | outcome [3] | outcome [4] | outcome [5]

CCCOc1ccccc1-c1nc2n[nH]nc2c(=O)[nH]1
inactive: efficacy [1] 11% | outcome [2] | outcome [3] | outcome [4] | outcome [5]

CCN(CC)CCOc1ccc2c(c1)C(=O)c1cc(OCCN(CC)CC)ccc1-2
inactive: efficacy [1] 9% | outcome [4]
active: AC50 [2] 1.41 µM | AC50 [3] 1.41 µM | AC50 [5] 1.41 µM

OC(CCN1CCCCC1)(c1ccccc1)C1CC2C=CC1C2 (stereo not drawn)
inactive: efficacy [1] -14.6% | outcome [3] | outcome [4] | outcome [5]
active: AC50 [2] 12.6 µM

Cc1cc2nc3ccc(=[N+](C)C)cc-3sc2cc1N
inactive: efficacy [1] -32.6% | outcome [3] | outcome [4] | outcome [5]
active: AC50 [2] 39.8 µM

Clc1ccccc1C(c1ccccc1)(c1ccccc1)n1ccnc1
active: AC50 [2] 39.8 µM | AC50 [5] 39.8 µM
inactive: efficacy [1] 24.5% | outcome [3] | outcome [4]

c1ccc(CCNc2nc(-c3ccccc3)cs2)cc1
active: AC50 [2] 39.8 µM | AC50 [5] 39.8 µM
inactive: efficacy [1] 29.5% | outcome [3] | outcome [4]

Cc1ccc(CCn2c3c(c4cc(Cl)ccc42)CN(C)CC3)cn1
inactive: efficacy [1] 26.4% | outcome [4]
active: AC50 [2] 14.1 µM | AC50 [3] 17.8 µM | AC50 [5] 17.8 µM

COc1ccc2cc3[n+](cc2c1OC)CCc1cc2c(cc1-3)OCO2
inactive: efficacy [1] 30.3% | outcome [2] | outcome [3] | outcome [4] | outcome [5]

CN(Cc1cc(Br)cc(Br)c1N)C1CCCCC1
active: AC50 [2] 22.4 µM | AC50 [3] 20 µM | AC50 [5] 20 µM
inactive: efficacy [1] 17.3% | outcome [4]

Cc1cccc(N(C)C(=S)Oc2ccc3ccccc3c2)c1
inactive: efficacy [1] 22.5% | outcome [4]
active: AC50 [2] 25.1 µM | AC50 [3] 25.1 µM | AC50 [5] 25.1 µM

CN(C)CCN(Cc1ccccc1)c1ccccn1
inactive: efficacy [1] 35.7% | outcome [4]
active: AC50 [2] 22.4 µM | AC50 [3] 20 µM | AC50 [5] 20 µM

CCOC(=O)c1ccc(OC(=O)CCCCCN=C(N)N)cc1
inactive: efficacy [1] -11.5% | outcome [2] | outcome [3] | outcome [4] | outcome [5]

Nc1ccc(N=Nc2ccccc2)c(N)n1
inactive: efficacy [1] -23.7% | outcome [3] | outcome [4]
active: AC50 [2] 39.8 µM | AC50 [5] 39.8 µM

CCOC(=O)C1=C[C@]2(CC)CCCN3CCc4c(n1c1ccccc41)[C@@H]32
inactive: efficacy [1] -42.6% | outcome [4]
active: AC50 [2] 12.6 µM | AC50 [3] 17.8 µM | AC50 [5] 17.8 µM

Oc1c(Cl)cc(Cl)c(Cl)c1Cc1c(O)c(Cl)cc(Cl)c1Cl
inactive: efficacy [1] 19.2% | outcome [4]
active: AC50 [2] 28.2 µM | AC50 [3] 15.8 µM | AC50 [5] 15.8 µM

CC(C)NCC(O)c1ccc2ccccc2c1 (stereo not drawn)
inactive: efficacy [1] 20.8% | outcome [4]
active: AC50 [2] 31.6 µM | AC50 [3] 25.1 µM | AC50 [5] 25.1 µM

O=C(O)Cc1ccc(CCNS(=O)(=O)c2ccc(Cl)cc2)cc1
inactive: efficacy [1] 18.5% | outcome [2] | outcome [3] | outcome [4] | outcome [5]

CCCCCCCCCCCCCCCCC(C(=O)O)C(O)(CC(=O)O)C(=O)O (stereo not drawn)
inactive: efficacy [1] -32% | outcome [2] | outcome [3] | outcome [4] | outcome [5]

CC(C)NCC(O)COc1ccc(COCCOC(C)C)cc1 (stereo not drawn)
inactive: efficacy [1] 22.5% | outcome [4]
active: AC50 [2] 15.8 µM | AC50 [3] 12.6 µM | AC50 [5] 12.6 µM

Cc1cc2c(OCC(CNC(C)(C)C)OC(=O)c3ccccc3)cccc2[nH]1 (stereo not drawn)
inactive: efficacy [1] 15.1% | outcome [4]
active: AC50 [2] 25.1 µM | AC50 [3] 28.2 µM | AC50 [5] 28.2 µM

Oc1ccc(Cl)cc1Cc1cc(Cl)ccc1O
inactive: efficacy [1] 31.6% | outcome [4]
active: AC50 [2] 3.55 µM | AC50 [3] 11.2 µM | AC50 [5] 11.2 µM

CN1CCN(c2cc3c(nn2)Oc2ccccc2N3C)CC1
inactive: efficacy [1] -18% | outcome [2] | outcome [3] | outcome [4] | outcome [5] | outcome [6]

COc1ccc(CN(CCN(C)C)c2ccccn2)cc1
active: AC50 [2] 15.8 µM | AC50 [3] 15.8 µM | AC50 [5] 15.8 µM
inactive: efficacy [1] 22.5% | outcome [4]

COCCc1ccc(OCC2CO2)cc1 (stereo not drawn)
inactive: efficacy [1] 25.5% | outcome [2] | outcome [3] | outcome [4] | outcome [5]

C1CCN2C[C@@H]3C[C@@H](CN4CCCC[C@@H]34)[C@H]2C1
inactive: efficacy [1] 13.4% | outcome [2] | outcome [3] | outcome [4] | outcome [5] | outcome [6]

C=Cc1c(C)c2cc3[nH]c(cc4nc(cc5nc(cc1[nH]2)C(C)=C5CCC(=O)O)C(CCC(=O)O)=C4C)c(C)c3C=C
inactive: efficacy [1] 15.1% | outcome [2] | outcome [3] | outcome [4] | outcome [5] | outcome [6]

CC1=C(C(=O)O)N2C(=O)[C@@H](NC(=O)[C@H](N)C3=CCC=CC3)[C@H]2SC1
inactive: efficacy [1] -21.8% | outcome [2] | outcome [3] | outcome [4] | outcome [5]

CC(Cc1cccc(C(F)(F)F)c1)NCCOC(=O)c1ccccc1 (stereo not drawn)
active: AC50 [2] 31.6 µM | AC50 [3] 28.2 µM | AC50 [5] 28.2 µM
inactive: efficacy [1] 23% | outcome [4]

CC[C@H]1CN2CCc3cc(OC)c(OC)cc3[C@@H]2C[C@@H]1C[C@H]1NCCc2cc(OC)c(OC)cc21
active: AC50 [2] 17.8 µM | AC50 [3] 17.8 µM | AC50 [5] 17.8 µM
inactive: efficacy [1] 58.8% | outcome [4]

COc1cc([C@H]2Oc3cc([C@H]4Oc5cc(O)cc(O)c5C(=O)[C@@H]4O)ccc3O[C@@H]2CO)ccc1O
inactive: efficacy [1] 13.5% | outcome [3] | outcome [4]
active: AC50 [2] 39.8 µM | AC50 [5] 44.7 µM

O=C(/C=C/c1ccc(O)c(O)c1)O[C@@H]1C[C@@](OC(=O)/C=C/c2ccc(O)c(O)c2)(C(=O)O)C[C@@H](O)[C@@H]1O
inactive: efficacy [1] 21.8% | outcome [4]
active: AC50 [2] 28.2 µM | AC50 [3] 20 µM | AC50 [5] 20 µM

CO/N=C(/C(=O)N[C@@H]1C(=O)N2C(C(=O)O)=C(Cn3nnc(C)n3)CS[C@H]12)c1csc(N)n1
inactive: efficacy [1] 14.5% | outcome [2] | outcome [3] | outcome [4] | outcome [5]

CCN(CC)CCSC(=O)C(c1ccccc1)c1ccccc1
active: AC50 [2] 31.6 µM | AC50 [5] 39.8 µM
inactive: efficacy [1] -29.7% | outcome [3] | outcome [4]

CC(C)=CCOc1ccc(/C=C/C(=O)c2ccc(OCC=C(C)C)cc2OCC(=O)O)cc1
inactive: efficacy [1] -15.5% | outcome [2] | outcome [3] | outcome [4] | outcome [5]

Cc1ccc(Cl)c(OCC(O)CNC(C)(C)C)c1 (stereo not drawn)
inactive: efficacy [1] -22.3% | outcome [4]
active: AC50 [2] 15.8 µM | AC50 [3] 28.2 µM | AC50 [5] 28.2 µM

CCC1Nc2cc(Cl)c(S(N)(=O)=O)cc2S(=O)(=O)N1 (stereo not drawn)
inactive: efficacy [1] -28.2% | outcome [2] | outcome [3] | outcome [4] | outcome [5]

O=C(Nc1ccc([N+](=O)[O-])cc1Cl)c1cc(Cl)ccc1O
inactive: efficacy [1] 35.2% | outcome [4]
active: AC50 [2] 0.891 µM | AC50 [3] 1 µM | AC50 [5] 1 µM

CC(C)OC(=O)C(C(=O)OC(C)C)=C1SC=CS1
inactive: efficacy [1] -38.6% | outcome [3] | outcome [4] | outcome [5]
active: AC50 [2] 39.8 µM
